An excerpt weighted towards active compounds, which were near 5.7% of everything screened.
PI5P4K alpha inh: blocks human PI5P4K alpha kinase activity. max response, %. 330,000 compounds, 1.2% hits. P48426. PI5P4Kalpha enzyme, ADP-Glo luminescence, 60 min; hits give low values; active means max response of -50% or lower; inconclusive means between -30% and -50%; inactive means -30% or higher; further: value at the top dose of about 77 µM; on the % scale 0 is the no-effect control and ±100 the full control effect
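Quantitative HTS of the MLSMR library against PI5P4Kalpha with substrate. ATP added last at 5 microM final; room temperature, 60 minutes. Remaining ATP depleted, ADP converted and read as luminescence.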
HP1b chromo inh: HP1-beta chromodomain-methylated histone interaction inhibition | 390,000 compounds, 0.56% hits | Potency, µM (titrated, usually from 114 µM), for the others: top-dose activity change, negative = inhibition, actives largely listed as inhibitors | AlphaScreen HP1-beta / biotin-H3K9me3 peptide binding; further: potency means the concentration at half of the fitted maximal effect; nearly all actives have a fitted effect of over 70% in size
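AlphaScreen: HP1-beta (50 nM) preformed 30 min with biotin-H3(1-18)K9me3 peptide (50 nM) in PBS pH 7.4, 0.01% Tween-20. Compound added for 30 min at RT, then streptavidin donor/nickel chelate acceptor beads (10 ug/mL) for 30 min.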
L3MBTL1 inh: L3MBTL1 (human) inhibition | Q9Y468 | 230,000 compounds, 0.66% hits | Potency, µM (doses to about 57.1 µM), for inactives: top-dose activity, negative = inhibition, actives largely listed as inhibitors | AlphaScreen L3MBTL1–H3K9me1 peptide binding; further: potency means the concentration at half of the fitted maximal effect; on the % scale 0 is the no-effect control and ±100 the full control effect; nearly all actives have a fitted effect of over 60% in size
Target sequence (Q9Y468 whole entry, looked up): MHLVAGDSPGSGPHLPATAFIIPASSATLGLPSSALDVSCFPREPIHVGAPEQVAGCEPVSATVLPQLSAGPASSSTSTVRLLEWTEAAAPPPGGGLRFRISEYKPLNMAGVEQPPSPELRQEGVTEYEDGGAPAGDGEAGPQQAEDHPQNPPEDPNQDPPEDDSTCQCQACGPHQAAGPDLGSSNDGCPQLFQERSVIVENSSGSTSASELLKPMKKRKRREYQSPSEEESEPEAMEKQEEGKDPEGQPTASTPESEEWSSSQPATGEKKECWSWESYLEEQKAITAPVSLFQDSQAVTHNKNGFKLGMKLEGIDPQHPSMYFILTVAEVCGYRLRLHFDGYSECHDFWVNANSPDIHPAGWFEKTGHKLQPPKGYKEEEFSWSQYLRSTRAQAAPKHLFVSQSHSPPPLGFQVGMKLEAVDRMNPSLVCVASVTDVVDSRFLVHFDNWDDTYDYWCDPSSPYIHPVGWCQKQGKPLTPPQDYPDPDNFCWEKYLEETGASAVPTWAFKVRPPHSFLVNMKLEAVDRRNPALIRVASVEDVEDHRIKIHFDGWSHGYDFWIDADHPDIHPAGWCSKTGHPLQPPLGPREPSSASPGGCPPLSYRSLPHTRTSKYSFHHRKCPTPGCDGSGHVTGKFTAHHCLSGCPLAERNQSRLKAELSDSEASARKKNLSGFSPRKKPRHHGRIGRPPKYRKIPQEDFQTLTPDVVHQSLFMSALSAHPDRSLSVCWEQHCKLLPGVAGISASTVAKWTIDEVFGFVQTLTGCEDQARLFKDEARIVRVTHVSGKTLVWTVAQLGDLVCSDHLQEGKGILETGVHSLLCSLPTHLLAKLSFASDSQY
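Displacement of a biotinylated histone H3(1-15) peptide monomethylated at Lys9 (75 nM) from L3MBTL1 (50 nM) was measured by AlphaScreen after a 30 min room-temperature compound incubation; cefsulodin titration served as intraplate control.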
JMJD2E inh: blocks human JMJD2E demethylase activity; B2RXH2; JMJD2E catalytic domain, FDH-coupled NADH fluorescence (FDH is formaldehyde dehydrogenase); Potency, µM (series often up to 57.1 µM), without a hit: at the highest dose activity change, negative = inhibition, most hits filed as inhibitors; 230,000 compounds, 1.6% hits; active means well fitted inhibition curve with a large enough effect, not every such curve was filed as active; inconclusive means small, poorly fitted or top-dose-only effect, or another doubt; inactive means no such curve, though single readings can be large or run the other way;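 further: potency means the concentration at half of the fitted maximal effect; 0% = wells with enzyme and -100% = buffer wells without enzyme; nearly all actives have a fitted effect of over 50% in size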
BAZ2B block: blocks human BAZ2B | Q9UIF8 | AlphaScreen BAZ2B-H3K14Ac peptide displacement | Potency, µM (highest dose often 114 µM), without a hit: top-dose activity change, negative = inhibition, hits mostly inhibitors | 360,000 compounds, 4.4% hits | AID 504333; further: potency means the concentration at half of the fitted maximal effect; on the % scale 0 is the no-effect control and ±100 the full control effect; nearly all actives have a fitted effect of over 60% in size
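Protein-peptide AlphaScreen: BAZ2B 50 nM, b-H3K14Ac 50 nM, 1x PBS pH 7.4 + 0.01% Tween-20. Preincubation 30 min RT; cpd 30 min RT (top 110 uM); beads 20 min RT, light-protected.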
JMJD2A Tudor inh: JMJD2A Tudor domain (human) inhibition; O75164; AlphaScreen JMJD2A-Tudor / H3K4me3 peptide binding; Potency, µM (series often up to 114 µM), without a hit: top-dose activity change, negative = inhibition, actives largely listed as inhibitors; 390,000 compounds, 4.4% hits; AID 504339; further: potency means the concentration at half of the fitted maximal effect; on the % scale 0 is the no-effect control and ±100 the full control effect; nearly all actives have a fitted effect of over 50% in size
Numbers without * were called inactive; ? = inconclusive; / = no result shown; [ ] = remark or other dose. Unless noted, the call rests on the fitted dose curve; in most records, active means well fitted inhibition curve with a large enough effect; inconclusive means small, poorly fitted or top-dose-only effect; inactive means no such curve, though single readings can be large or run the other way.

SMILES	PI5P4K alpha inh	HP1b chromo inh	L3MBTL1 inh	JMJD2E inh	BAZ2B block	JMJD2A Tudor inh
CCCCCOC(=O)c1[nH]c2c(c1C)C(=O)CC(c1ccco1)C2 (configuration not stated)	?	?	?	1%	56µM*	35µM*
COc1ccc(N2CCN(Cc3cc(OC)c(O)c([N+](=O)[O-])c3)CC2)cc1	9	16µM*	-6%	22µM*	50µM*	1µM*
COC(=O)c1cc(S(=O)(=O)NCC2CCN(CCc3ccc(OC)cc3)CC2)cn1C	5	11%	/	/	-36%[57.1 µM]	-28%
CCN1CCN(CCCOc2ccccc2-c2ccccc2)CC1	-2	-5%	8%	-3%	28µM*	22µM*
CN1CCN(CCOCCOc2c(Cl)cc(Cl)cc2Cl)CC1	-12	2%	/	/	/	-27%
COc1ccccc1Nc1cc2ccccc2c(=O)[nH]1	/	/	/	/	/	79µM*
COc1ccc(-n2c(=O)c3c(c4cc(OC)ccc4n3C)n(C)c2=O)cc1	/	32%	/	/	-2%	-7%
O=C(O)c1ccccc1C(=O)Nc1cccc([N+](=O)[O-])c1	0	38%	11%	1%	3%	-6%
Oc1c(C(c2ccccc2Cl)N2CCCC2)ccc2cccnc12 (configuration not stated)	-4	-35%	-28%	?	20µM*	20µM*
C(=NN1CCCCCC1)c1ccccc1	9	-33%	/	/	/	?
CCSc1oc(-c2cccs2)nc1S(=O)(=O)c1ccccc1	-22	?	?	-2%	-3%	40µM*
NC(=O)c1ccc(-c2c(-c3ccccc3)sc3ccccc23)cc1	2	33%	-2%	/	8%	-3%
O=CN/C=C/c1cc(O)ccc1O	-64*	?	16µM*	?	79µM*	3.2µM*
CCN(CC)c1ccc(S(=O)(=O)N2CCOCC2)cc1NC(=O)CN1CCN(Cc2ccccc2)CC1	0	?	/	28µM*	22µM*	18µM*
CN(CC(=O)Nc1ncn[nH]1)S(=O)(=O)c1ccc(Cl)cc1	5	30%	/	/	50µM*	?
COc1ccc(CN2CCN(C(=O)c3cc(OC)c(OC)c(OC)c3)CC2)cc1OC	/	-52%	13%	?	?	2.5µM*
COc1ccccc1/C=C/CN1CCCCC1	-2	?	-13%	/	79µM*	1.4µM*
Cn1cnc(S(=O)(=O)N2CCCC(C(=O)Nc3cccc(C#N)c3)C2)c1 (configuration not stated)	/	53%	/	/	-12%	-7%
CCOc1ccc(C(=O)Nc2ccc(-c3nc4ccccc4s3)c(C)c2)cc1OCC	/	42%	/	/	0%	-9%
CCOC(=O)c1c(NC(C)=O)c2c3c(sc2n1Cc1nc(-c2ccccc2Cl)oc1C)CCCC3	/	17%	/	/	-16%	-15%
CCc1ccc(CN(C(=O)c2cc(=O)c3ccc(C)cc3o2)C2CCS(=O)(=O)C2)cc1 (configuration not stated)	/	29%	/	/	-22%	-7%
Cc1ccc(Nc2ncc3c(=O)[nH][nH]c(=O)c3n2)cc1	-61*	28%	/	/	/	-35%
O=C(Nc1ccccc1C(=O)N1CCCCC1)NC1CCCCC1	1	-3%	4%	?	1%	79µM*
O=C(CCSCc1cnn(-c2ccccc2)c1-n1cccc1)NCc1ccc(Cl)cc1	/	9%	/	/	-12%	-27%
Cc1ccc(/C=C/c2ccc(N(C)C)cc2)[n+](C)c1	4	6%	/	/	?	25µM*
SMILES	PI5P4K alpha inh	HP1b chromo inh	L3MBTL1 inh	JMJD2E inh	BAZ2B block	JMJD2A Tudor inh
C=C(C)C1CC=C(CN2CCC(C(=O)OCC)CC2)CC1 (configuration not stated)	/	?	6%	-25%	-25%	2.5µM*
Cc1ccc(NC(=O)C2CCCN(c3ncnc4c3nc3n4CCCCC3)C2)cc1F (configuration not stated)	/	42%	/	/	4%	-7%
O=C(NCC1CCCCC1)c1cccc(Br)c1	-3	35%	/	/	3%	-1%
O=C(NCc1ccc(Cl)cc1)c1cnc(N2CCOCC2)c2ccccc12	/	25%[57 µM]	/	/	1%	3%
CCC(C)NCCOc1ccc(Br)cc1 (configuration not stated)	-1	?	/	-27%	?	3.5µM*
COc1ccc(Br)cc1/C=N/N1CCN(Cc2ccccc2)CC1	19	?	?	-3%	28µM*	40µM*
O=C(CS(=O)(=O)c1cccc2nsnc12)Nc1ccccc1	/	22%[57 µM]	/	/	2%	1%
Cc1cc2c(n1-c1ccc(Br)cc1)CC(C)(C)CC2=O	/	-9%	/	4%	?	?
c1ccc2c(OCCCN3CCCCCC3)cccc2c1	-16	?	0%	/	56µM*	22µM*
COc1ccc(C(=O)c2ccsc2N)cc1	?	-1%[57 µM]	/	/	?	-34%
O=S(=O)(Nc1cccc(Cl)c1)c1ccc2oc(=S)[nH]c2c1	-23	-15%	-2%	-9%	/	20µM*
COc1ccc(-c2cccc(C3C4C=CCCC4(C)C(=O)N3Cc3ccccc3)c2)cc1 (configuration not stated)	/	10%	/	/	/	-23%
O=C(Nc1cccnc1Cl)c1ccc(=O)oc1	?	2%	?	?	56µM*	?
CC(=O)Nc1ccc(C(=O)NNS(=O)(=O)c2ccc(C)cc2)cc1	-3	33%	1%	?	50µM*	9%
C/C(=N/NC(=O)CNC(=O)c1ccccc1F)c1ccc2c(c1)CCCC2	-67*	-7%	16%	6%	0%	32µM*
C[C@H](N)C(=O)NC[C@H]1O[C@@H](n2cnc3c(N)ncnc32)[C@H](O)[C@@H]1O	1	43%	-3%	/	/	3%
CN1C=C/C(=C\c2cc[n+](C)c3ccccc23)c2ccccc21	-12	-26%	/	4µM*	?	?
COc1ccc(OC)c(-n2c(=O)[nH]c3cc(C(=O)NCCc4ccc(OC)c(OC)c4)ccc3c2=O)c1	/	48%	/	/	3%	-3%
O=C(Nc1ccc(C(=O)N2CCN(c3ccccc3F)CC2)cc1)c1nsc2ccccc12	/	20%[57 µM]	/	/	0%	-10%
C/C=C/C=C/C(=O)N1CC2(CC(c3cccc(NC(=O)CCCCC)c3)=NO2)C[C@H]1C(N)=O (some centres not stated)	-76*	-4%	/	-12%	-6%	-28%
CCOc1ccc(C(=O)NCCSc2c(C)[nH]c3ccccc23)cc1OCC	/	21%	/	/	-26%	-32%
Cc1cc2c(s1)c1cnn(Cc3cc(F)cc(F)c3F)c(=O)c1n2C	/	/	/	/	/	-13%
O=[N+]([O-])c1ccc(NC(c2ccccc2)c2ccc3cccnc3c2O)cc1 (configuration not stated)	2	-13%[57 µM]	/	/	/	?
Cc1ccc(C)c(CN2CCSCC2)c1	-6	-5%	4%	/	?	7.1µM*
CCOc1ccc(CCNC(=O)c2cc3c(=O)n(C)c4ccccc4c3n2C)cc1OCC	/	42%	/	/	-17%	-9%
CCOc1ccc2ccccc2c1CNCCCN1CCOCC1	8	/	/	/	/	/

Assay outcomes: PubChem BioAssay, National Center for Advancing Translational Sciences (NCATS)
